# Assay outcomes deposited in PubChem by several laboratories.
# Most compounds without a hit are left out; they make up all but 27% or so of the library.
# PTK2B oligo ant: antagonists of Pyk2 self-association, primary screen, Q293 cells, FERM NanoBiT luminescence, HTS. active compounds read low. Protein-tyrosine kinase 2-beta (Homo sapiens), Q14289. hit rate 0.83% among 99,000. z-score (the deposit names both 25 µM and 10 µM). AID 1347419, 2020;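 active = Z-score of -3 or lower, scaled per plate to the spread of control and sample wells; inactive = z-score above -3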;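 also: negative z-score means lost luminescence so less FERM oligomerization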
# CYP2C9 act: human CYP2C9 activators, primary screen, biochemical, luminescence. recombinant CYP2C9, luciferin-H conversion; active compounds read high; factor 1 = untreated enzyme, 0 = blocked. activation factor at 5 µM. hit rate 1.4% among 96,000. AID 1024, 2008;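 active = activation factor of 2 or more for CYP2C9 at a 5 µM dose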;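 also: 0 = sulfaphenazole-blocked wells and 1 = vehicle-only wells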
# Cav3 T inh: Cav3.2 calcium influx blockers – cell-based, Fluo-4 calcium fluorescence, FDSS, MLSMR library, primary screen; Voltage-dependent T-type calcium channel subunit alpha-1H (Homo sapiens), O95180; hit rate 4% among 100,000; B-score at 10 µM; Cav3.2-expressing cells; active compounds read low;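 active = single-dose well whose peak fluorescence ratio is a statistical outlier from its plate by either plate-standardised score or position-corrected B-score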
# CYP2C9 inhib: blockers of cytochrome P450 2C9 activity – biochemical, luminescence, ADME assay, primary screen | P11712 | CYP2C9 Supersomes, luciferin-H conversion | inhibition, % at 5 µM | hit rate 20% among 96,000 | AID 777, 2007;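 active = blocking of liver enzyme CYP2C9 beyond about 50% at 5 µM, limit read from the data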
# CYP2C19 inh: blockers of cytochrome P450 2C19 activity – biochemical, luminescence, ADME assay, primary screen | P33261 | CYP2C19 Supersomes, luciferin-H EGE luminescence, 30 min | inhibition, % at 5 µM | hit rate 21% among 96,000;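 active = CYP2C19 inhibition above a set limit at 5 µM in the primary screen, cut at about 50% in these data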;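 also: plate controls were negative control wells for no effect and 2.5 mM tranylcypromine positive control for full effect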
# Target sequence (P33261 whole entry, looked up): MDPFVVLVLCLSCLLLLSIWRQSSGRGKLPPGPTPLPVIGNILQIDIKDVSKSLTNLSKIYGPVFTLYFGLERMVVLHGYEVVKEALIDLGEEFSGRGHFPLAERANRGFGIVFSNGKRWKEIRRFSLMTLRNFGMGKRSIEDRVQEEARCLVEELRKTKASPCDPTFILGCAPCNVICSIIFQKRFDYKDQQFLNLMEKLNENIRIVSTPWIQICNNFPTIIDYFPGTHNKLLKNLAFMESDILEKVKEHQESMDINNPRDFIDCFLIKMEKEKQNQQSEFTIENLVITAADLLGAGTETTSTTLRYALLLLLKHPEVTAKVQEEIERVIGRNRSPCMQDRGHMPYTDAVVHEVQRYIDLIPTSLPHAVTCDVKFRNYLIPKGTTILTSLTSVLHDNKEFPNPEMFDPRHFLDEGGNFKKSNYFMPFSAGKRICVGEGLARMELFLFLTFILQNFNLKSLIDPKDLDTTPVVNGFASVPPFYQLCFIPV
# CYP2C19 act: human CYP2C19 activators, primary screen, biochemical, luminescence; Cytochrome P450 2C19 (Homo sapiens), P33261; recombinant CYP2C19, luciferin-H EGE luminescence; active compounds read high; 0 = fully inhibited enzyme, 1 = untreated enzyme; activation factor at 5 µM; 96,000 tested, under 10 active;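 active = activation factor of at least 2 at 5 µM in the primary screen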;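 also: 0 = wells with 2.5 mM tranylcypromine and 1 = vehicle-only wells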
# Numbers without * were called inactive; . = no result shown.
SMILES,PTK2B oligo ant,CYP2C9 act,Cav3 T inh,CYP2C9 inhib,CYP2C19 inh,CYP2C19 act
Cc1ccc2cc(CN(CCN3CCOCC3)Cc3nnnn3Cc3ccco3)c(=O)[nH]c2c1C,1.6,0.3,-0.14,69*,38,0.6
CC(=O)Nc1ccccc1C(=O)N1CC(C)OC(C)C1 (centres undefined),-0.04,1,0.1,3,-9,1.1
CCOc1ccc(-n2c(SC(C)C)nc3c(c2=O)SCC3)cc1,-0.64,0.6,-2,42,32,0.7
COc1ccccc1N1CCN(Cc2ccc(OC)c(OC)c2OC)CC1,0.94,1.5,0.98,-50,4,1
Cc1cc(C(F)F)n2ncc(C(=O)O)c2n1,1.1,.,.,.,.,.
Cc1cc(/C=N/NC(=O)Cn2c3ccccc3c(=O)c3ccccc32)c(C)n1-c1ccccc1,.,0.7,.,31,9,0.9
COc1cccc(N2CCN(C(c3ccccn3)c3nnnn3C(C)(C)C)CC2)c1 (centres undefined),-0.08,.,0.32,.,.,.
Cn1c(NC(=O)c2ccccc2)c(-c2ccccn2)c(=O)c2ccccc21,-0.87,0.7,0.59,28,-11,1.1
CC(Oc1ncnc2ccccc12)C(=O)Nc1cccc(S(=O)(=O)N2CCOCC2)c1 (centres undefined),0.76,.,.,.,.,.
COc1ccc(CN2CCn3ncc(C(=O)Nc4cccc(C)c4)c3C2=O)cc1,-0.84,1,-5.5*,3,-4,1
CC(C)CC(c1nnnn1CCc1ccccc1)N1CCC(C(N)=O)CC1 (centres undefined),0.7,.,1.6,.,.,.
CC(C(=O)NCC1CCCO1)N(C(=O)c1snc(C(N)=O)c1N)c1cccc(F)c1 (centres undefined),-0.19,0.7,1.2,26,16,0.8
COc1ccc(NC(=O)c2cc(C3CC3)on2)c(OC)c1,.,2.9*,-0.46,-189,-3,1
c1ccn2c(SCc3cn4ccsc4n3)nnc2c1,0.29,1,0.55,-3,20,0.8
O=C(c1ccco1)N1CCN(C(=O)c2cc3sccc3n2Cc2ccccc2)CC1,-2.4,0.1,-0.28,89*,20,0.8
Cc1ccc(Nc2nc(N)nc(CN3CCc4ccccc4C3)n2)cc1,-0.55,0.5,-0.6,52*,55*,0.4
O=C(N/N=C(\c1ccccc1)c1cccnc1)C(O)(c1ccccc1)c1ccccc1,-3.9*,0.3,-1.2,67*,28,0.7
COC(=O)CN(c1nc(C)cc(OC)n1)S(=O)(=O)c1ccccc1,-0.02,1.1,0.64,-7,33,0.7
O=C(O)c1cc(NS(=O)(=O)c2cccc3ccccc23)ccc1O,0.54,0.6,0.37,38,4,1
CCSc1ncc(Cl)c(C(=O)Nc2ccc(S(=O)(=O)Nc3onc(C)c3C)cc2)n1,3.4,0.4,1.7,58*,-4,1
CCN(CC)S(=O)(=O)c1ccc2c(c1)c(=O)c(C(=O)NCCCN(C)c1ccccc1)cn2C,-0.65,0.4,-1.5,57*,10,0.9
C=CCc1ccccc1OCC(O)CN1CCN(Cc2ccc3c(c2)OCO3)CC1 (centres undefined),0.68,0.6,-2.8,41,48,0.5
O=C(CCn1nnc2ccccc21)N1CCC(O)(c2cccc(F)c2)CC1,1.4,0.5,0.49,52*,43,0.6
CC(=O)NC1CC2CCCC(C1)N2S(=O)(=O)c1ccccc1 (centres undefined),0.17,1.4,0.65,-43,50*,0.5
CC1(C)CC(=O)C2=C(C1)OC(N)=C(C#N)C21C(=O)N(Cc2ccccc2Cl)c2ccccc21 (centres undefined),-0.64,0.1,-0.41,94*,86*,0.1
SMILES,PTK2B oligo ant,CYP2C9 act,Cav3 T inh,CYP2C9 inhib,CYP2C19 inh,CYP2C19 act
O=C(NC1CCCCC1)N(CCN1CCCC1)Cc1cc2cc3c(cc2[nH]c1=O)OCCO3,0.45,0.9,0.24,6,5,0.9
CCOC(=O)Nc1cccc(C(=O)O)c1,0.27,.,0.41,.,.,.
CCOc1ccc(Br)cc1/C=N/O,0.12,1,-2.3,3,8,0.9
Cc1ccc(OCCSCc2nc3ccccc3[nH]2)cc1,1.4,0.4,-5.5*,63*,59*,0.4
COc1ccc(C)cc1S(=O)(=O)N(CC(=O)N1CCCC1)c1ccccc1,0.52,0.1,1.3,89*,14,0.9
COc1ccc(N(C(=O)c2ccco2)S(=O)(=O)c2cccs2)cc1,0.54,0.5,-1.2,50*,35,0.7
CCc1noc(C)c1C(=O)Nc1nc(-c2ccc(Cl)cc2Cl)c(C)s1,1.5,0.5,0.022,49,10,0.9
CCOC(=O)C1CCCn2c1nc1sc3c(c1c2=O)CCCC3 (centres undefined),0.69,0.2,0.34,77*,66*,0.3
COC(C/C=C\C(=O)[C@@H](C)OCc1ccccc1)OC,.,.,1.8,.,.,.
N#C/C(=C\c1ccccc1)c1nc2ncccc2[nH]1,-0.23,0.3,1.1,66*,16,0.8
COc1ccccc1N1CCN(C(=O)C(Cc2ccccc2)NC(=O)C2CCCCC2)CC1 (centres undefined),0.65,0.1,-1.9,87*,99*,0
COC(=O)C1=C(C)NC(C)=C(C(=O)OC)C1c1cn(-c2ccccc2)nc1-c1ccco1,-0.71,0.2,-2.2,83*,43,0.6
COc1ccc(-n2c(Cc3cccn3C)nnc2SCC(=O)Nc2nccs2)cc1,.,0.4,-6*,58*,78*,0.2
CC(C)OC(=O)Cn1c(=O)oc2ccccc21,-0.34,1.2,0.39,-15,23,0.8
Cc1ccccc1C(=O)Nc1nc(=S)ss1,0.91,0.2,-5*,81*,0,1
COc1ccc(CNC(=O)c2csc(Cc3ccccc3)n2)cc1,-2,0.4,.,59*,88*,0.1
COCCSc1ccccc1C(=O)Nc1cc(C)on1,0.52,1,1.1,5,5,0.9
Cc1cc(C)n(-c2nc(Nc3ccccc3C(F)(F)F)nc(-n3nc(C)cc3C)n2)n1,-3.5*,.,-3.1,.,.,.
Cn1cc(SCC(=O)N2CCOCC2)c2ccccc21,.,1.3,0.67,-25,90*,0.1
CC(=O)CSc1nc2ccc(Nc3nc(N4CCOCC4)nc(N4CCOCC4)n3)cc2s1,-0.77,0.5,-0.39,55*,75*,0.3
C/C=C/C(=O)N(CC)c1ccccc1C,.,.,1,.,.,.
